OTUD3 block – human OTUD3 deubiquitinase inhibition. inhibition, % at 25 µM. hit rate 0.7% among 47,000. Q5T2D3. AID 1645858. purified OTUD3, Ub-rhodamine fluorescence, 2 h
USP28 inh – inhibitors of human USP28 deubiquitinase; hit rate 3% among 47,000; AID 1645857; purified USP28, Ub-rhodamine cleavage fluorescence, 30 min; inhibition, % at 25 µM
USP8 block – inhibitors of human USP8 deubiquitinase. purified USP8, Ub-rhodamine cleavage fluorescence, 30 min. inhibition, % at 20 µM. hit rate 4.2% among 47,000. AID 1645853
USP17 inh – inhibitors of human USP17 deubiquitinase; inhibition, % at 50 µM; hit rate 6.5% among 47,000; A8MUK1; purified USP17, Ub-rhodamine cleavage fluorescence, 3 h
USP10 inh – inhibitors of human USP10 deubiquitinase | Q14694 | purified USP10, Ub-rhodamine fluorescence, 60 min | inhibition, % at 20 µM | hit rate 1.1% among 47,000
USP30 inh – blocks human USP30 ubiquitin-rhodamine cleavage | Q70CQ3 | purified USP30, Ub-rhodamine cleavage fluorescence | inhibition, % at 25 µM | hit rate 5.3% among 47,000 | AID 1645860
Starred values were filed as active, the others as inactive; i = inactive; . = no result given. Hits are enriched below; roughly 13% of the tested compounds scored in any of these assays. Rule as the data show it: active = inhibition above about 30%; inactive = the rest.

SMILES | OTUD3 block | USP28 inh | USP8 block | USP17 inh | USP10 inh | USP30 inh
CCOC(=O)c1ccc(NC(=O)CC2N=C(N3CCN(c4ccccc4)CC3)NC2=O)cc1 (centres undefined) | -5 | -9 | 21 | 7 | 2 | -14
FC(F)(F)c1cc(C(F)(F)F)c2sc(Nc3ccccc3)nc2n1 | 8 | 20 | 92* | 5 | 4 | 12
Cc1cc(C(F)(F)F)nc(-n2cc(-c3ccccc3)nn2)n1 | -4 | -5 | 2 | 35* | 1 | 13
COc1ccccc1Cc1cccc(C2CCCN2C(=O)c2coc(C)n2)n1 (centres undefined) | 4 | 2 | -1 | 0 | -2 | 15
CCOc1ccccc1NC(=O)c1cc(-c2ccncc2)n[nH]1 | -7 | . | 0 | -21 | 1 | .
Cc1ccccc1Nc1c(-c2ccccc2O)nc2c(C)cccn12 | -4 | -8 | 1 | 0 | 9 | -7
Cc1ccc(-c2cc(C(=O)N3CCc4ccccc4C3)nn2C2CCS(=O)(=O)C2)cc1 (centres undefined) | 18 | 16 | 8 | 9 | 9 | 31*
COc1ccc(Nc2nc(N3CCCC3)nc3c2cnn3C)cc1 | 2 | 2 | 17 | 49* | 0 | 39*
CC(C)c1ccc(C2c3[nH]c4ccccc4c3C[C@H]3C(=O)N(c4ccccc4C(=O)NC4CCCC4)C(=O)N23)cc1 (some centres undefined) | -38 | -54 | -4 | . | -8 | -238
Cc1ccc(-c2nc(CN3C(=O)NC4(CCCCc5ccccc54)C3=O)cs2)cc1 (centres undefined) | 2 | -1 | 4 | -19 | 1 | -15
c1coc(-c2nc3ccccc3n2CCC2CCCCC2)c1 | 2 | 26 | 68* | 36* | -3 | -18
CC12CN3CC(c4ccccc4)(CN(C1)C3c1ccc(O)cc1)C2=O (centres undefined) | -12 | -12 | -1 | -5 | 0 | -11
CCC(=O)Nc1nc2ccc(CC(=O)NC3CCN(Cc4ccccc4)CC3)cc2s1 | -70 | -40 | -27 | -9 | -3 | -271
Cc1ccoc1C(=O)N1C[C@H](OCc2ccccn2)[C@H]2OCCC[C@H]21 | 13 | 4 | -19 | 5 | -3 | 7
O=C(NC1CCN(c2nnc3ccccn23)CC1)c1cccc(F)c1 | -2 | -4 | -23 | -7 | -5 | 0
O=C(Cn1cnc(-c2noc(-c3ccccc3)n2)c1)Nc1ccccc1 | -2 | . | 90* | 28 | 42* | .
O=C(Nc1nc2c(s1)CCCC2)c1cn(-c2ccccc2)nc1-c1ccccc1 | 5 | 11 | 28 | 18 | 7 | 4
CCc1nc2c(NC(=O)NC3CCCCC3)cccn2n1 | -6 | -2 | 32* | 1 | -2 | -23
Cc1ccc(Cn2c(C(=O)Nc3cccnc3)cc3sccc32)cc1 | 7 | 8 | 43* | 42* | 3 | 22
O=C(CCc1ccccc1)N(Cc1cccnc1)c1nc2cc3c(cc2s1)OCO3 | 8 | 6 | 4 | 10 | -3 | 8
COc1ccc(C(=O)Nc2ccc(-c3cn4ccsc4n3)cc2)cc1[N+](=O)[O-] | 7 | 10 | 23 | 8 | 6 | 0
Cc1ccccc1-c1nnc(-c2ccc(C(=O)N(C)C(C)c3ccccc3)cc2)o1 (centres undefined) | 0 | -7 | 3 | 5 | 6 | -7
O=C(CCC(=O)c1ccc(F)cc1)Nc1cccc(S(=O)(=O)Nc2cccc(Cl)c2)c1 | 5 | -68 | -20 | -3 | 32* | -2
O=C(Nc1cc(S(=O)(=O)N2CCOCC2)ccc1N1CCCC1)c1cc(=O)[nH]c2ccccc12 | -15 | -14 | -12 | -11 | -2 | -79
COc1cc2c(c(OC)c1OC)-c1ccc(N3CCN(c4cccc(Cl)c4)CC3)c(=O)cc1[C@@H](NC(C)=O)CC2 | -2 | -3 | 55* | 22 | -1 | -13
SMILES | OTUD3 block | USP28 inh | USP8 block | USP17 inh | USP10 inh | USP30 inh
c1ccc(-c2cc3nc(NCCc4ccncc4)ccn3n2)cc1 | -1 | -2 | -25 | 0 | -7 | 2
Cc1csc(C2(NC(=O)CCc3ccncc3)CCCC2)n1 | -7 | -7 | -1 | . | 2 | -6
Cc1onc(-c2ccccc2)c1CNC(=O)C1CCN(c2nccc(C(F)(F)F)n2)CC1 | 3 | . | 0 | 76* | 10 | .
CC(=O)Nc1cccc(-c2cnc3sc(NC4CCCCC4)nn23)c1 | -1 | 3 | 47* | 2 | 14 | 12
Cc1cc(C)c2cc(CN(CCc3ccccc3)C(=O)Nc3ccccc3)c(=O)[nH]c2c1 | -6 | -7 | -9 | 62* | -1 | -36
Cc1cn2nnc(C(=O)Nc3ccc(Cl)c(Cl)c3)c2c(=O)[nH]1 | -1 | -9 | 97* | 3 | 14 | -17
Cc1cccc(NC(=O)NCCc2n[nH]c(C)n2)c1 | 3 | 0 | -1 | 8 | 4 | 8
O=C1NC2(CCN(S(=O)(=O)c3ccc(Cl)cc3)CC2)Nc2ccccc21 | -9 | -31 | 17 | -1 | 6 | -8
O=C(NCc1ccc(F)cc1)c1cnc2ccccc2n1 | -9 | -10 | -4 | -8 | -6 | -39
CC1CCCCN1c1nc(F)c2c(c1F)S(=O)(=O)CCN2Cc1cccnc1 (centres undefined) | -4 | -10 | 70* | 35* | -5 | -36
CN1C(=O)COc2cc(-c3noc(C(=O)NC4CCCCCC4)n3)ccc21 | 0 | 0 | 11 | 7 | -4 | 56*
Cc1cc(C(=O)Nc2ccccc2)c(C)n1-c1ccc(F)cc1 | -1 | 1 | 14 | 10 | -1 | -49
Cc1cc(-c2cnc(C)nc2C2CCCN(C(=O)C(C)(C)C)C2)on1 (centres undefined) | 14 | 15 | 1 | 16 | 1 | 23
O=C(Nc1cccc(Oc2ccccc2)c1)c1ccc2nc[nH]c2c1 | -7 | 34* | 1 | -1 | 1 | -9
NS(=O)(=O)c1ccc(CCNC(=O)c2cc(-c3ccc4c(c3)OCO4)nc3ccccc23)cc1 | -12 | 14 | 31* | -18 | 16 | -32
CCc1nnc2ccc(C(=O)NCCCN3CCOCC3)cn12 | -54 | -76 | -33 | -73 | -8 | -240
Cc1ccsc1/C=C1\C(=O)c2c(F)cccc2C1c1ccccc1 (centres undefined) | 6 | 0 | 1 | 20 | 0 | 19
Cc1ccc(-c2nnc(NC(=O)c3c(F)cccc3F)s2)cc1 | 3 | 3 | 9 | 3 | 3 | 12
Cc1ccc(Nc2nccc(C3CCCN(C(=O)C4CCCC4)C3)n2)cc1 (centres undefined) | -3 | 0 | -16 | 0 | 2 | -4
Cc1ccc(C(=O)CCC(=O)OCC(=O)c2ccc3[nH]c(=O)[nH]c3c2)cc1 | 20 | 52* | 4 | 55* | 7 | 34*
O=C(NCc1cccc(Br)c1)c1cc2ccccn2n1 | 14 | 30* | 6 | 15 | 0 | 25
O=C(Nc1cccc2cn[nH]c12)c1cc(Cl)ccc1-n1cnnn1 | -26 | -27 | -4 | -15 | -7 | -77
CCc1cccc(NC(=O)c2nc3ccccc3n(C)c2=O)c1 | 4 | 48* | 4 | 58* | -2 | 86*
Cc1ccccc1NS(=O)(=O)c1cc2[nH]c3c(c2cc1C)C(=O)CCC3 | 11 | 57* | 40* | 58* | 21 | 69*

Compound activity (PubChem)
